# Active and inactive are the calls of the source.
# How the values were obtained:
# [1] = test system: PRMT1 (protein arginine N-methyltransferase 1); assay: PRMT1 binders on small-molecule microarrays, primary screen, biochemical, small-molecule microarray, 635 nm fluorescence (AID 1088); conditions: small-molecule microarray binding, higher = more signal;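 further: binding of Prmt1 protein to compounds spotted on small-molecule microarray slides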
# [2] = yeast growth modulation, basal conditions, primary screen, YJM789 clinical isolate, OD600, 24 h (AID 1089);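 further: growth of clinical yeast isolate S. cerevisiae YJM 789 seeded 1000 cells per well; test concentration not given here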; conditions: S. cerevisiae YJM789 growth, higher = more signal, called active from +8 up or from −8 down
# [3] = fission yeast growth modulation, primary screen, strain 972, OD600, 24 h, no modulator (AID 1090);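 further: basal condition with compound alone and no growth modifier present; test concentration not given here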; conditions: S. pombe 972 growth, higher = more signal, called active from +8 up or from −8 down
# [4] = S. cerevisiae growth modulation with rapamycin, primary screen, strain BY4716, OD600, 96 h (AID 1091); conditions: higher = more signal, called active from +8 up or from −8 down; further: test concentration not given here
# [5] = biological target: Torsin-1A-interacting protein 2 (Homo sapiens) (UniProt Q8NFQ8); assay: LULL1 binders on small-molecule microarray, primary screen, cell lysate, human LULL1 lysate, 635/667 nm fluorescence (AID 1092); conditions: hLULL1 lysate binding, 635 nm fluorescence, higher = more signal;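 further: probe is lysate of COS7 cells overexpressing human LULL1; score merges per-feature 667 nm fluorescence with signal-to-noise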
# Torsin-1A-interacting protein 2 (Homo sapiens), sequence (Q8NFQ8 whole entry, looked up): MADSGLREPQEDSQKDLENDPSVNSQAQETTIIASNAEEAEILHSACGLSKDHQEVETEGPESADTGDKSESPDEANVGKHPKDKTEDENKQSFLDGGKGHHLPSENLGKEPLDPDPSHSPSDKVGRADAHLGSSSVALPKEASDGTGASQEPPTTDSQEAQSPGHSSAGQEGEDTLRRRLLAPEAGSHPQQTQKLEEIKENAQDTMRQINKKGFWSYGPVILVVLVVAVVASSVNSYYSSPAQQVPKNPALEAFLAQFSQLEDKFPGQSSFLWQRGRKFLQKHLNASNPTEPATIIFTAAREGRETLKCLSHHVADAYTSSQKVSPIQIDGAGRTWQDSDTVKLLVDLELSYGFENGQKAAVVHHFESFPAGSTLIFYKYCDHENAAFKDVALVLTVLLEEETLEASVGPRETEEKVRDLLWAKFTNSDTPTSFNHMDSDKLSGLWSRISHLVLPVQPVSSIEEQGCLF
# [6] = E. coli growth modulation, two-sided OD650, primary screen, E. coli filamentation project, strain DRC41, 24 h (AID 1093); conditions: OD650, 24 h, higher = more signal, called active from +8 up or from −8 down;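 further: MC1000 strain lacking acrAB efflux and sulA so SOS filamentation is blocked; test concentration not given here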
# [7] = small-molecule microarray binders of probe aLefty2, primary screen, biochemical, biotinylated probe, 635/667 nm fluorescence (AID 1094); conditions: higher = more signal;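 further: score merges spot fluorescence near 667 nm with spot signal-to-noise ratio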
# [8] = test system: Noggin (protein binding on small-molecule microarray); assay: Noggin binders on small-molecule microarray, primary screen, biochemical, 635/667 nm fluorescence (AID 1095); conditions: 635 nm fluorescence, higher = more signal;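 further: score merges 667 nm feature fluorescence with signal to noise over triplicate slides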
# [9] = biological target: Neurogenic locus notch homolog protein 3 (Homo sapiens) (UniProt Q9UM47); assay: NOTCH3 binders on small-molecule microarray, primary screen, biochemical, 635/667 nm fluorescence (AID 1096); conditions: NOTCH3 binding, 635 nm fluorescence, higher = more signal
# Neurogenic locus notch homolog protein 3 (Homo sapiens), sequence (Q9UM47 whole entry, looked up): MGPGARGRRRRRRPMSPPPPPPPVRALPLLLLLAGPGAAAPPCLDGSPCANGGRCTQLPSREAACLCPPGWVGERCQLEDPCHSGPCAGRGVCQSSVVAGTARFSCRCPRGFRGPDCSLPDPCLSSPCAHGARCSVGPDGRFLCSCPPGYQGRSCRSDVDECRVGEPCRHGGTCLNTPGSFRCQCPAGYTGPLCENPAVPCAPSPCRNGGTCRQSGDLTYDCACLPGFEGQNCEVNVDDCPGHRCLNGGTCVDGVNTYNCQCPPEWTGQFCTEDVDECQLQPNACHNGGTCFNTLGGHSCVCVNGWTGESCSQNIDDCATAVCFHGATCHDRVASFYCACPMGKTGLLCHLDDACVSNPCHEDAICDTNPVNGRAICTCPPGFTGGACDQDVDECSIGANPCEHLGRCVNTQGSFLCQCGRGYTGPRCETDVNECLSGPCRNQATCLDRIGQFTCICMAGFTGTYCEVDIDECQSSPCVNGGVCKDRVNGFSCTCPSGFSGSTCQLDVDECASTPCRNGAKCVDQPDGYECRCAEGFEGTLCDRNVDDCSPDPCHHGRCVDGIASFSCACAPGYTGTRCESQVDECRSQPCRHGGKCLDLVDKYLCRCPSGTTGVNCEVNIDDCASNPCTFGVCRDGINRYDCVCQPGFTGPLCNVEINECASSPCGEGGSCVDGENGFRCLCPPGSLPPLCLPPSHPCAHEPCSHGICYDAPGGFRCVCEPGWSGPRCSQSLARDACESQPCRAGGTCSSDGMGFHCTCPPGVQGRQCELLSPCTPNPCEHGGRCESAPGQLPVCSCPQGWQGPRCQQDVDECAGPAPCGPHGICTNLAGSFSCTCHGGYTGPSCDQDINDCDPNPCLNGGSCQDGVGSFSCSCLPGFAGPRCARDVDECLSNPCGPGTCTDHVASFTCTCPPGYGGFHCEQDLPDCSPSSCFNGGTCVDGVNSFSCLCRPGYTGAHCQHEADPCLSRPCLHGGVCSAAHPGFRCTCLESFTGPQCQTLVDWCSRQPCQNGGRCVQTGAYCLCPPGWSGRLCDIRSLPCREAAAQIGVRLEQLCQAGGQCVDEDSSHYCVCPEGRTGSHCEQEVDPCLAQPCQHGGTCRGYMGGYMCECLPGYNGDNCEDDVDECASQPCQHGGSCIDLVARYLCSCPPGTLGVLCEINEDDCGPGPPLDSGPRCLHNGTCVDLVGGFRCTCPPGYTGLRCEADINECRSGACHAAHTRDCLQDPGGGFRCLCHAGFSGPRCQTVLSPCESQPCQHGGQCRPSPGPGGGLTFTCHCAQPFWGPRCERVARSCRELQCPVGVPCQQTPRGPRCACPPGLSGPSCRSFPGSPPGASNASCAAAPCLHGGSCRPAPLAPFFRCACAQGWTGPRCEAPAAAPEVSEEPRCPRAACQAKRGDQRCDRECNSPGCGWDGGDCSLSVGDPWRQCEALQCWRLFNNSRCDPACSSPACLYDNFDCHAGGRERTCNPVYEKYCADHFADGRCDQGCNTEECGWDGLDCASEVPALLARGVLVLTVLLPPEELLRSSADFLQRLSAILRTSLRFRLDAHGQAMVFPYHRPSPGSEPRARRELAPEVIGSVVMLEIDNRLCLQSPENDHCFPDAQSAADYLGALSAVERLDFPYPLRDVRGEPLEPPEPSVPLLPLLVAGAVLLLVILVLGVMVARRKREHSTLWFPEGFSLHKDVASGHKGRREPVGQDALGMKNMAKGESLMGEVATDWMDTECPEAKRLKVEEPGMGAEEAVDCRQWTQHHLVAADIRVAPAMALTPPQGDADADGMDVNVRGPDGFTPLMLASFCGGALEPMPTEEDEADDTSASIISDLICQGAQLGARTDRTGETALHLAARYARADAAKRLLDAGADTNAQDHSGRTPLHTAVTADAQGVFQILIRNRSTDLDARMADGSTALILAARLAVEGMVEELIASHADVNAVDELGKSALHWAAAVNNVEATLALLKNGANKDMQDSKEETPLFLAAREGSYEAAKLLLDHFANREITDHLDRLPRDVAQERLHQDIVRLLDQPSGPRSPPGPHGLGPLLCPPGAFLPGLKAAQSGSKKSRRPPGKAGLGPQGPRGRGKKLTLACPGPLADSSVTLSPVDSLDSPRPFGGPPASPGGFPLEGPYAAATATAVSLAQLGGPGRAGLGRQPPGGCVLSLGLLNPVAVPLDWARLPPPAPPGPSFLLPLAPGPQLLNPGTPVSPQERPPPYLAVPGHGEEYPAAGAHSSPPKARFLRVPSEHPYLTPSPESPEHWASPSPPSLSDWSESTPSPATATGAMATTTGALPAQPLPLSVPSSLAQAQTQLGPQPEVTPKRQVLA
# [10] = small-molecule microarray binders of probe aEGFR, primary screen, biochemical, biotinylated probe, 635/667 nm fluorescence (AID 1097); conditions: higher = more signal;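 further: probe is a biotinylated anti-EGFR antibody binding compounds printed on slides; score combines fluorescence near 667 nm and signal to noise of each spot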
Structure (SMILES),composite z-score [1],z-score [2],z-score [3],z-score [4],composite z-score [5],z-score [6],composite z-score [7],composite z-score [8],composite z-score [9],composite z-score [10]
COCCCNC(=O)[C@]1(CCC(=O)OC(C)(C)C)N=C(c2ccc(OCCCO)cc2)O[C@@H]1c1ccccc1,1.22,0.12 (inactive),1.06 (inactive),-0.302 (inactive),3.65,0.447 (inactive),0.629,-0.275,0.226,0.475
CC=CC(O)C1C=CC2C(=O)N(c3ccccc3)C(=O)C2N1Nc1ccccc1 (stereo not given),1.55,0.0831 (inactive),-0.32 (inactive),-0.474 (inactive),3.33,0.143 (inactive),0.209,0.0919,1.09,0.113
COc1ccc([Si](C)(C)[C@H]2[C@H](CC(=O)N3Cc4ccccc4C[C@H]3CO)O[C@@]3(C(=O)N(Cc4cccc(N5CCCCC5=O)c4)c4ccccc43)[C@@H]2C)cc1,1.29,-2.19 (inactive),0.522 (inactive),0.925 (inactive),1.79,-0.0352 (inactive),0.02,1.02,1.09,-0.0471
CCOc1cc(C(O)C2C=CC3C(=O)N(C)C(=O)C3N2N2CCCCC2)ccc1O (stereo not given),0.163,1.26 (inactive),0.803 (inactive),1.63 (inactive),2.56,-0.613 (inactive),0.0209,-0.185,0.0152,0.0054
O=C(NC1CC1)[C@@H]1c2ccccc2C(=O)N(Cc2ccccc2)[C@H]1c1ccc(CO)cc1,0.449,0.763 (inactive),0.109 (inactive),0.0225 (inactive),2.63,0.958 (inactive),-0.479,-0.43,-0.0341,-0.366
C=CC[C@@H](OC(=O)Nc1ccc(OC)cc1)c1ccc(OCCO)cc1,-0.424,-0.348 (inactive),-3.59 (inactive),0.126 (inactive),-0.0818,0.743 (inactive),-0.0304,-0.929,-0.801,-0.338
CCCCC(=C=CC[C@@H](O)c1ccc(OCCO)cc1)C[C@@H](O)COCc1ccccc1,0.989,-1.24 (inactive),-2.39 (inactive),-1.07 (inactive),0.146,1.69 (inactive),-0.166,1.14,-0.198,-0.18
CCCCC(CC)C(O)C1C=CC2C(=O)N(c3ccccc3)C(=O)C2N1Nc1ccc([N+](=O)[O-])cc1 (stereo not given),1.55,-0.777 (inactive),-0.126 (inactive),1.44 (inactive),3.65,-0.191 (inactive),0.0958,0.547,1.03,0.11
C=CCOC(=O)[C@H]1[C@@H]2C(=O)O[C@@H](c3ccccc3)[C@@H](c3ccccc3)N2[C@@H](c2ccc(OCCOC(=O)[C@H]3C[C@H]4C(=O)N[C@@H](Cc5ccccc5)C(=O)N4[C@H]3c3ccc(O)cc3)cc2)[C@]12C(=O)Nc1ccc(I)cc12,1.55,0.827 (inactive),1.36 (inactive),3.95 (inactive),2.39,-0.305 (inactive),-0.0267,1.69,1.05,-0.118
O=c1cccc(-c2ccc(C(F)(F)F)cc2)o1,-1.99,-2.99 (inactive),-8.39 (active),0.427 (inactive),-0.0985,-0.491 (inactive),-0.16,-0.161,-0.894,-0.22
COCCCNC(=O)[C@@]1(Sc2ccc(C)cc2)CC(=O)N(Cc2cc(C(F)(F)F)cc(C(F)(F)F)c2)[C@@H]1c1ccc(CO)cc1,1.54,-0.157 (inactive),-1.51 (inactive),-1.11 (inactive),1.46,-0.296 (inactive),-0.0927,1.6,0.715,-0.0531
CC(C)CN1C(=O)[C@@]2(Cc3ccccc31)c1ccccc1C(=O)N(Cc1ccccc1C(F)(F)F)[C@H]2c1ccc(CO)cc1,-1.7,-1.17 (inactive),-0.147 (inactive),-3 (inactive),-1.21,-0.861 (inactive),0.0169,-0.0224,-0.527,-0.187
C=C[C@H](COC(C)=O)NS(=O)(=O)c1ccc(Br)cc1,-0.0232,0.0313 (inactive),-1.4 (inactive),-0.124 (inactive),-0.0639,0.506 (inactive),-0.0598,0.0055,-0.564,-0.227
